Bioassay records deposited in PubChem by Broad Institute.
This is one part of a sample in which hits are shown more often than they occur.
DUX4 inh – DUX4-mediated transcription inhibition. 293T-iDUX4 ZSCAN4-Gaussia luciferase reporter, 24 h; hits give low values. activity change, negative = inhibition, % (concentration not given with the values). hit rate 0.8% among 37,000;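 active = mean inhibition of at least 10% in the main channel, exceeding the control channel by a set limit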;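 also: 0% = median of neutral control wells and -100% = median of positive control wells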
* = called active by the depositor; ! = not confirmed by another sample.

SMILES | DUX4 inh
CCCNC(=O)N1CC2(CCN(S(=O)(=O)CC)CC2)c2c(n(C)c3cc(OC)ccc23)[C@@H]1CO | 11.7
O=C(C[C@@H]1C[C@H]2c3cc(NC(=O)Nc4ccc(C(F)(F)F)cc4)ccc3O[C@H]2[C@H](CO)O1)NCc1ccc2c(c1)OCO2 | -46.6*
CC(=O)N(C)C[C@H]1OCc2ccccc2-c2c(n(C)c3ccccc23)C(=O)N([C@H](C)CO)C[C@@H]1C | 10.3
COCC(=O)N1CC2(C1)[C@H](c1ccccc1)[C@@H](CO)N2C(=O)c1ccncc1 | 0.4
CC(C)CC#Cc1ccc([C@H]2[C@@H](CO)N3CCCCN(S(=O)(=O)c4ccc(F)cc4)C[C@@H]23)cc1 | -34.3*
O=S(=O)(Cc1ccccc1)N1CCCCN2[C@H](CO)[C@H](c3ccc(-c4ccc(F)cc4)cc3)[C@@H]2C1 | -6.9
O=C(NCC1CC1)[C@H]1[C@H](CO)[C@H]2Cn3c(ccc(-c4cccc(F)c4)c3=O)[C@H]2N1CC1CCOCC1 | 9.6
C/C=C/c1ccc([C@@H]2[C@@H](CO)N3CCCCN(C(=O)Nc4ccc(OC)cc4)C[C@@H]23)cc1 | -26.5*
COc1ccc2c3c(n(C)c2c1)[C@@H](CO)N(C(=O)CN1CCOCC1)CC31CN(C(=O)C2CC2)C1 | 8.3
CCCC(=O)N1CC2(C1)CN(Cc1ccc(Cl)cc1)[C@@H](CO)c1[nH]c3cc(OC)ccc3c12 | -85.0*
CC(=O)Nc1ccc2c(c1)C(=O)N(C)[C@H]1CC[C@H](CC(=O)NCc3ccc4c(c3)OCO4)O[C@H]1CO2 | -2.5
COc1cccc(S(=O)(=O)N2CCCCN3[C@H](CO)[C@H](c4ccc(C#CCC(C)C)cc4)[C@@H]3C2)c1 | -48.8*
Cc1noc(C)c1NC(=O)NCC[C@H]1CC[C@H](NC(=O)Cc2cccnc2)[C@H](CO)O1 | -0.3
Cc1cccc(S(=O)(=O)N2CCCCN3[C@H](C2)[C@H](c2ccc(C#C[C@@H](C)O)cc2)[C@@H]3CO)c1 | 4.3
O=C(N[C@@H]1CC[C@@H](CCn2cc(C3CC3)nn2)O[C@H]1CO)c1cccnc1 | -3.5
O=C(C1CCCC1)N1CC2(C1)[C@@H](c1ccccc1)[C@@H](CO)N2C(=O)c1cccnc1 | 10.0
O=C(Cc1ccccc1)N1CC(=O)N2[C@@H](CO)[C@@H](c3ccc(C#CCc4ccccc4)cc3)[C@@H]2C1 | 0.6
C[C@H]1CN([C@@H](C)CO)C(=O)c2ccccc2-c2ccccc2CO[C@@H]1CN(C)Cc1cccc(C(F)(F)F)c1 | -37.5*
C/C=C/c1ccc(C2[C@H]3CNC[C@@H]2N3Cc2nccs2)cc1 (stereo partly drawn) | 9.1
CO[C@H]1CN(C)C(=O)c2ccc(NC(=O)c3cnccn3)cc2OC[C@H](C)N(C(=O)C2CC2)C[C@@H]1C | -5.7
Cc1cccc(-c2ccc([C@H]3[C@H]4CN(C(=O)c5cnccn5)CC(=O)N4[C@H]3CO)cc2)c1 | 19.2
Cc1ccccc1-c1ccc(C2[C@@H]3CN(Cc4cccnc4)C[C@H]2N3)cc1 (stereo partly drawn) | -24.3*
O=C(C[C@@H]1C[C@@H]2c3cc(NC(=O)Nc4ccc(C(F)(F)F)cc4)ccc3O[C@@H]2[C@@H](CO)O1)NCc1ccc2c(c1)OCO2 | -7.1
COCCNC(=O)C[C@H]1C[C@@H]2c3cc(NC(=O)c4ccc5c(c4)OCO5)ccc3O[C@@H]2[C@H](CO)O1 | 0.6
O=C(C[C@@H]1C[C@H]2c3cc(NC(=O)CC4CC4)ccc3O[C@H]2[C@@H](CO)O1)NCc1cc(F)ccc1F | 6.8
SMILES | DUX4 inh
COC(=O)C[C@H]1CC[C@@H]2[C@H](COc3ccc(NC(=O)c4cscn4)cc3C(=O)N2C)O1 | -2.7
CNC[C@H]1OCCCC[C@@H](C)Oc2ccc(NC(=O)Nc3cccc4ccccc34)cc2C(=O)N([C@H](C)CO)C[C@H]1C | -0.9
COc1ccc(-c2ccc3n(c2=O)C[C@H]2[C@H](CO)[C@@H](C(=O)N(C)C)[C@@H]3N2Cc2ccncc2)cc1 | -4.6
O=C(NCc1ccccc1Cl)[C@H]1[C@H](CO)[C@H]2Cn3c(cccc3=O)[C@H]2N1C(=O)C1CCCC1 | 4.3
O=C(C[C@H]1C[C@H]2c3cc(NC(=O)NC4CCCC4)ccc3O[C@H]2[C@@H](CO)O1)NCc1cccc(F)c1 | 18.4
O=C(C[C@H]1C[C@@H]2c3cc(NC(=O)Cc4ccncc4)ccc3O[C@@H]2[C@H](CO)O1)NCc1ccc(-c2ccccc2)cc1 | -9.5
OC[C@H]1[C@H](c2ccc(-c3ccccc3F)cc2)[C@@H]2CN(Cc3ccncc3)CCCCN12 | 1.6
C[C@@H]1CN([C@H](C)CO)C(=O)c2cc(/C=C/c3ccccc3)cnc2O[C@H]1CN(C)C(=O)c1ccc2c(c1)OCO2 | -2.1
C/C=C/c1ccc([C@@H]2[C@@H](CO)N3CCCCN(S(=O)(=O)c4cccc(C)c4)C[C@H]23)cc1 | -16.8*
